# Structures can show the parent of a compound that is named as a salt. Where two headings read alike, the source gives them in different places. The campaign covered roughly 5,300 compounds. About 130 (2.5%) showed an effect of 50% or more. Many of the other results were omitted from the sample, so strong results are more common in it than they were.
# System: M. mycetomatis strain mm55
# Conditions: primary screen, metabolic activity vs growth control, 96 h, 2 µM, inhibitor
Compound,% viability [%],% viability (Madurella mycetomatis metabolic activity at 2µM (%)) [%]
"O=C(O[C@@H]1C[C@@H]2C[C@@H]3C[C@H](C1)N2CC3=O)c1c[nH]c2ccccc12 [ONC0005492, dolasetron]",77.8,–
"O=C(O)Cc1ccc(CCNS(=O)(=O)c2ccc(Cl)cc2)cc1 [ONC0002194, daltroban]",74.66,–
"N#Cc1ccc(Cn2cncc2CN2CCN(c3cccc(Cl)c3)C(=O)C2)cc1 [ONC0000972, l778123 hydrochloride]",78.78,–
"O=C1C2CC=CCC2C(=O)N1SC(Cl)(Cl)Cl (centres unmarked) [ONC0003351, captan]",76.61,–
"O=C(O)CCn1c2c(c3ccccc31)C[C@H](NS(=O)(=O)c1ccc(F)cc1)CC2 [ONC0000918, ramatroban]",93.57,–
"CC(C)(C)c1ccc(C(=O)Nc2cn3cc(-n4ccnc4)ccc3n2)cc1 [ONC0000079, tcask10]",88.09,–
"CC(C)(C)c1cc(C=C(C#N)C#N)cc(Br)c1O [ONC0004740, ag1024]",105.8,–
"NC(=O)C[C@H](N)C(=O)O [ONC0002130, lasparagine]",76.47,–
"CC(=O)O[C@]1(C(C)=O)CCC2C3C[C@H](C)C4=CC(=O)CC[C@]4(C)C3CC[C@@]21C (some centres unmarked) [ONC0000456, medroxyprogesterone acetate]",83.76,–
"CC1(C)S[C@@H]2C(N3C(=O)[C@@H](c4ccccc4)NC3(C)C)C(=O)N2[C@H]1C(=O)O (some centres unmarked) [ONC0000520, hetacillin potassium]",62.89,–
"Fc1cc(F)c2c(c1)[C@H]1C=CC[C@H]1C(c1cccnc1)N2 (mixture of isomers) [ONC0005186, golgicide a]",78.39,–
"CCCCCCCC/C=C/C(=O)O [ONC0003676, trans2undecenoic acid]",70.7,–
"COC[C@H](NC(=O)c1cnc(C)s1)C(=O)N[C@@H](COC)C(=O)N[C@@H](Cc1ccccc1)C(=O)C1(C)CO1 (some centres unmarked) [ONC0004389, oprozomib onx 0912]",101.4,–
"CC(C)(C)c1cc(C=C(C#N)C#N)cc(C(C)(C)C)c1O [ONC0004560, tyrphostin 9 sf 6847]",1.693,–
"COc1nc(C)nc(Cl)c1N=C1NCCN1 [ONC0003528, moxonidine]",108,–
"CC(C)NC(=O)COc1cccc(-c2nc(Nc3ccc4[nH]ncc4c3)c3ccccc3n2)c1 [ONC0001882, slx2119]",46.69,–
"Cn1c(Nc2ccc(C(F)(F)F)cc2)nc2cc(Oc3ccnc(-c4ncc(C(F)(F)F)[nH]4)c3)ccc21 [ONC0005005, raf265 chir265]",41.37,–
"N[C@H](Cc1cc(I)c(Oc2ccc(O)c(I)c2)c(I)c1)C(=O)O [ONC0003830, liothyronine]",90.31,–
"N[C@@H](CC(=O)NO)C(=O)O [ONC0005577, lasparaginenhydroxy]",46.79,–

Compound,% viability [%],% viability (Madurella mycetomatis metabolic activity at 2µM (%)) [%]
"COC(=O)[C@H](NC(=O)c1cc(-c2ccccc2)nc2ccccc12)c1ccccc1 [ONC0001501, sb218795]",80.75,–
"OC[C@H]1OC(O)C[C@@H](O)[C@@H]1O (mixture of isomers) [ONC0003476, 2deoxyglucose]",78.39,–
"CC(C)(C)c1cc(/C=C(\C#N)C(N)=S)cc(C(C)(C)C)c1O [ONC0005258, tyrphostin ag 879 ag 879]",127.6,–
"CCCCCCCCCCCCCCC[C@@H](O)[C@@H](N)CO [ONC0003442, dihydrosphingosine derythro]",75.68,–
"CCCCCCCCCCCCCC[C@@H](O)[C@@H](O)[C@@H](N)CO [ONC0003465, phytosphingosine]",45.49,–
"Cc1ccc2c(c1CCC(=O)O)CC[C@@H](NS(=O)(=O)c1ccc(Cl)cc1)C2 [ONC0001303, terutroban]",45.19,–
"CC(C)C[C@@H](N)C(=O)N[C@H]1C(=O)N[C@@H](CC(N)=O)C(=O)N[C@H]2C(=O)N[C@H]3C(=O)N[C@H](C(=O)N[C@H](C(=O)O)c4cc(O)cc(O)c4-c4cc3ccc4O)[C@H](O)c3ccc(c(Cl)c3)Oc3cc2cc(c3O[C@@H]2O[C@H](CO)[C@@H](O)[C@H](O)[C@H]2O[C@H]2C[C@](C)(N)[C@H](O)[C@H](C)O2)Oc2ccc(cc2Cl)[C@H]1O [ONC0002123, norvancomycin hydrochloride]",86.02,–
"O=C(Nc1cnccc1Cl)N1CCN(Cc2ccc3c(c2)OC(F)(F)O3)CC1 [ONC0001299, jnj42165279]",60.28,–
"C/C=C/C1=C(C(=O)O)N2C(=O)[C@@H](NC(=O)[C@H](N)c3ccc(O)cc3)[C@H]2SC1 [ONC0004213, cefprozil]",75.17,–
"C[S+]([O-])CCCCN=C=S (centres unmarked) [ONC0003262, sulforaphane]",49.62,–
"Cc1ccc(Cl)c(OCC(O)CNC(C)C)c1 (centres unmarked) [ONC0003711, 12chloro5methylphenoxy3isopropylamino2propanol]",103,–
"O[C@H]([C@H](O)[C@@H]1CO1)[C@H]1CO1 [ONC0001201, val083]",107,–
"O=C(CNC(=O)c1cccc(C(F)(F)F)c1)N[C@@H]1CCN(Cc2ccc(Cl)cc2)C1 [ONC0002608, teijincompound1]",76.98,–
"N[C@@H](CC(=O)O)C(=O)O [ONC0005584, lasparticacid]",67.27,–
"NC(Cc1ccc(O)cc1)C(=O)O (centres unmarked) [ONC0003385, dltyrosine]",63.01,–
"CC(C)C[C@H](NC(=O)CN(C)C(=O)[C@H](Cc1ccccc1)NC(=O)[C@H](Cc1ccccc1)NC(=O)[C@H](CCC(N)=O)NC(=O)[C@H](CCC(N)=O)NC(=O)[C@@H]1CCCN1C(=O)[C@H](CCCCN)NC(=O)[C@@H]1CCCN1C(=O)[C@@H](N)CCCNC(=N)N)C(=O)N[C@@H](CCS(C)(=O)=O)C(N)=O [ONC0003648, sar9meto211substance p]",64.96,–
"c1cc(Nc2cc(C3CC3)[nH]n2)nc(Nc2ccc3[nH]cnc3c2)n1 [ONC0003009, apy29]",67.52,–
"CCCCCC(C)N (centres unmarked) [ONC0003207, tuaminoheptane sulfate]",110.6,–
"O=C(NCc1cccc(O)c1)Nc1nc(-c2ccncc2)cs1 [ONC0002554, srpin340]",–,81.94

# Reference: publication PMC12670160, “A drug-repurposing screen of FDA- and EMA-approved drugs identifies two NF-κB inhibitors active against eumycetoma” (Journal of Antimicrobial Chemotherapy, 2025)
